From PubChem BioAssay (EPA / NIEHS) come the findings set out here.

Several values for one entry are separate records, joined by “and”; a condition that tells them apart may be missing. Identical values can stand only once. The source holds several records for some structures; these can differ, active in one and inactive in another. Activity calls are given as the source filed them. How the source made its calls: active means hit-call score of the fitted dose curve at least 0.9, where 1 is the maximum; inactive means score below 0.9.

Read-out in assay [1]: Monocyte Chemoattractant Protein-1 (MCP1), CCL2 (gene 6347)
In words: BSK_LPS_MCP1: BioMAP Diversity Plus: LPS Assay for Monocyte Chemoattractant Protein-1 (MCP1) Biomarker Activity (AID 2283081).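 On AC50: secreted MCP-1 protein quantified by ELISA in culture supernatant.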 To be noted: primary human HUVEC with PBMC; actives raise or lower the signal. Summed up:
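Human umbilical vein endothelial cells co-cultured with PBMC, LPS-stimulated; secreted MCP-1 measured by ELISA 24 h after compound addition. Bidirectional curve fitting against DMSO baseline; SRB total-protein staining in parallel cultures for cytotoxicity.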

Assay [2] in a line: BSK_LPS_PGE2: BioMAP Diversity Plus: LPS Assay for Prostaglandin E2 (PGE2) Biomarker Activity (AID 2283082).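 On AC50: secreted prostaglandin E2 measured by ELISA in LPS-stimulated co-culture.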 As to conditions: primary human HUVEC with PBMC; actives raise or lower the signal. The essentials:
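Compounds were added to the LPS co-culture of endothelium and PBMC, and PGE2 was measured by ELISA after 24 h. Responses in either direction were fitted with DMSO as baseline.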

Read-out in assay [3]: Tissue Factor, F3 (gene 2152)
In words: BSK_LPS_TissueFactor: BioMAP Diversity Plus: LPS Assay for Tissue Factor Biomarker Activity (AID 2283084). To be noted: primary human HUVEC with PBMC; actives raise or lower the signal. The essentials:
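Human umbilical vein endothelial cells co-cultured with PBMC were dosed with compound. Cell-surface CD142 was measured by ELISA 24 h later. Activity was fitted bidirectionally against DMSO, with SRB total-protein staining in parallel cultures for cytotoxicity.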

Read-out in assay [4]: Tumor necrosis factor (Homo sapiens) (UniProt P01375)
In words: BSK_LPS_TNFa: BioMAP Diversity Plus: LPS Assay for Tumour Necrosis Factor alpha (TNFa) Biomarker Activity (AID 2283085).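 On AC50: TNFa protein level quantified by ELISA in the co-culture.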 To be noted: primary human HUVEC with PBMC; actives raise or lower the signal. Summed up: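 Cells (umbilical vein endothelium plus peripheral blood mononuclear cells) were dosed with chemical, incubated 24 h, then TNFa was quantified by ELISA; values derive from bidirectional fitting with DMSO as baseline.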

Read-out in assay [5]: Vascular cell adhesion molecule 1 (VCAM1), VCAM1 (gene 7412)
Nature of the assay: BSK_LPS_VCAM1: BioMAP Diversity Plus: LPS Assay for Vascular cell adhesion molecule 1 (VCAM1) Biomarker Activity (AID 2283086). To be noted: primary human HUVEC with PBMC; actives raise or lower the signal. Summed up:
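Cells are dosed in an LPS-stimulated endothelial/mononuclear co-culture and, after 24 h, VCAM-1 is quantified by ELISA. Activity in either direction is fitted relative to the DMSO negative control.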

Read-out in a further assay: CD38, CD38 (gene 952)
Nature of the assay: BSK_SAg_CD38: BioMAP Diversity Plus: SAg Assay for CD38 Biomarker Activity (AID 2283087). As to conditions: primary human HUVEC with PBMC; actives raise or lower the signal. Summed up: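 CD38 quantified by ELISA (fluorescence) in a superantigen-activated endothelial cell–PBMC co-culture at 24 h post-dose. Activity fitted in both directions relative to DMSO; parallel SRB and Alamar Blue cytotoxicity read-outs.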

Read-out in another assay: CD40, CD40 (gene 958)
Nature of the assay: BSK_SAg_CD40: BioMAP Diversity Plus: SAg Assay for CD40 Biomarker Activity (AID 2283088). To be noted: primary human HUVEC with PBMC; actives raise or lower the signal. Summed up: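 HUVEC plus PBMC co-culture, superantigen-activated, with CD40 read by ELISA 24 h after dosing. Curves fitted in both directions against DMSO. Overt cytotoxicity checked by parallel SRB total-protein staining.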

Read-out in a further assay: CD69, CD69 (gene 969)
In words: BSK_SAg_CD69: BioMAP Diversity Plus: SAg Assay for CD69 Biomarker Activity (AID 2283089).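 On AC50: cell surface CD69 protein quantified by ELISA with fluorescence detection.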 To be noted: primary human HUVEC with PBMC; actives raise or lower the signal. Summed up:
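Primary human vascular co-culture (umbilical vein endothelium with peripheral blood mononuclear cells) exposed to test chemical for 24 h. CD69 levels quantified by fluorescence ELISA; DMSO served as negative control for bidirectional fitting.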

Read-out in assay [6]: Monocyte Chemoattractant Protein-1 (MCP1), CCL2 (gene 6347)
Nature of the assay: BSK_SAg_MCP1: BioMAP Diversity Plus: SAg Assay for Monocyte Chemoattractant Protein-1 (MCP1) Biomarker Activity (AID 2283090). To be noted: primary human HUVEC with PBMC; actives raise or lower the signal. Summed up: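 Values derive from bidirectional fitting of ELISA-measured MCP1 against DMSO controls. Readings were taken 24 h after dosing human vascular endothelial cells co-cultured with peripheral blood mononuclear cells under superantigen stimulation.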

Read-out in assay [7]: E-selectin (Homo sapiens) (UniProt P16581)
In words: BSK_SAg_Eselectin: BioMAP Diversity Plus: SAg Assay for Eselectin Biomarker Activity (AID 2283091). To be noted: primary human HUVEC with PBMC; actives raise or lower the signal. Summed up: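 Human umbilical vein endothelial cells co-cultured with peripheral blood mononuclear cells, SAg system. E-selectin is measured by ELISA 24 h after dosing and fitted bidirectionally against DMSO. Cytotoxicity is checked by SRB staining of parallel cultures.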

Read-out in assay [8]: Monokine induced gamma interferon (MIG), CXCL9 (gene 4283)
In words: BSK_SAg_MIG: BioMAP Diversity Plus: SAg Assay for Monokine induced gamma interferon (MIG) Biomarker Activity (AID 2283092). As to conditions: primary human HUVEC with PBMC; actives raise or lower the signal. The essentials:
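Endothelial cells and PBMC were co-cultured, exposed to test chemicals, and sampled 24 h later. MIG was measured by ELISA, and responses were fitted in both directions relative to DMSO.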

The nature of assay [9]: BSK_SAg_PBMCCytotoxicity: PBMC Cytotoxicity Assessment in the BioMAP Diversity Plus: SAg Assay (AID 2283093).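 Further: fitted both ways against DMSO so a hit may be loss or gain of signal.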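 On AC50: PBMC superantigen activated with SEB plus TSST-1 one hour after compound addition.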 To be noted: primary human HUVEC with PBMC. Summed up: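 PBMC viability by Alamar Blue reduction, fluorescence read at 546/580 nm after 6 h dye exposure. Cells were dosed 1 h before SEB plus TSST-1 activation (20 ng/mL final each), then held 90 h; endothelial/PBMC human co-culture.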

Assay [10] can be described thus: BSK_SAg_Proliferation: Cell Proliferation Assessment in the BioMAP Diversity Plus: SAg Assay (AID 2283095).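 Further: relative cell number as total protein by SRB absorbance in sub-confluent culture.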 To be noted: primary human HUVEC with PBMC. Summed up:
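Absorbance of sulforhodamine B at 560 nm reports total protein in a human vascular endothelial/PBMC co-culture after 96 h chemical exposure. Gain or loss of signal is fitted in both directions against DMSO.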

Assay [11] can be described thus: BSK_SAg_SRB: Viability Assessment in the BioMAP Diversity Plus: SAg Assay (AID 2283096).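 Further: cells read one day after compound addition; hits may be either gain or loss of signal compared with DMSO.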 As to conditions: primary human HUVEC with PBMC. Summed up: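 Compounds were added to a human vascular co-culture of umbilical vein endothelium and PBMC. After 24 h, parallel cultures were fixed with 10% TCA, stained with 0.1% sulforhodamine B and read at 560 nm. Gain or loss of signal was fitted relative to DMSO.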

Read-out in assay [12]: Interleukin-8 (IL8), CXCL8 (gene 3576)
Nature of the assay: BSK_SAg_IL8: BioMAP Diversity Plus: SAg Assay for Interleukin-8 (IL8) Biomarker Activity (AID 2283094). To be noted: primary human HUVEC with PBMC; actives raise or lower the signal. Summed up: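 Chemicals were dosed onto a human endothelial–PBMC co-culture, and IL-8 was quantified by ELISA after 24 h. Both increases and decreases were fitted relative to DMSO.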

Read-out in assay [13]: Macrophage colony-stimulating factor (MCSF), CSF1 (gene 1435)
Nature of the assay: BSK_LPS_MCSF: BioMAP Diversity Plus: LPS Assay for Macrophage colony-stimulating factor (MCSF) Biomarker Activity (AID 2283083). To be noted: primary human HUVEC with PBMC; actives raise or lower the signal. The essentials: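 HUVEC–PBMC co-culture, M-CSF measured by ELISA 24 h after chemical dosing. Fitted in both directions relative to DMSO as negative control; overt cytotoxicity assessed by SRB total-protein staining in parallel cultures.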

E-selectin (Homo sapiens), sequence (P16581 whole entry, looked up): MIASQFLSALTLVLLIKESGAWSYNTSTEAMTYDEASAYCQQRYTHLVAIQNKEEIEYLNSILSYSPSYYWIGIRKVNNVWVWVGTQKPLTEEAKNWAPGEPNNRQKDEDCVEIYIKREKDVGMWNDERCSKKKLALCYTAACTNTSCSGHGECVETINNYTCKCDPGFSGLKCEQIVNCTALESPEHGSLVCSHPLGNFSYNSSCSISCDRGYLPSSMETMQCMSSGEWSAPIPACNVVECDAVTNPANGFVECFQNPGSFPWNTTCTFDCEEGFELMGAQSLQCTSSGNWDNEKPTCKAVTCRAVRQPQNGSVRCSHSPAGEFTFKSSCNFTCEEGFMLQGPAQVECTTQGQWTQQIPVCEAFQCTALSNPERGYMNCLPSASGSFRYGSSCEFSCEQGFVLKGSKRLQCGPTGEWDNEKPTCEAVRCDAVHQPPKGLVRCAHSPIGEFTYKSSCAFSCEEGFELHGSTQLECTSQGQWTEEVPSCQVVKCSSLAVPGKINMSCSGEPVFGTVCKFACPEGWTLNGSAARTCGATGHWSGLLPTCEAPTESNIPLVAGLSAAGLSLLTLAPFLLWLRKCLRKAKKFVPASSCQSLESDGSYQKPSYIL
Tumor necrosis factor (Homo sapiens), sequence (P01375 whole entry, looked up): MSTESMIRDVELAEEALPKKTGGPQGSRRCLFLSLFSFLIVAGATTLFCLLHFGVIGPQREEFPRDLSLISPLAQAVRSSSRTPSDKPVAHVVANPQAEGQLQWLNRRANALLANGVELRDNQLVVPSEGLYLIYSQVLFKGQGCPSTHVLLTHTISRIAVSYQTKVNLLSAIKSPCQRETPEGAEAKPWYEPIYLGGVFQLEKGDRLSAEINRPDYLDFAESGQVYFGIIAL

As for `CCOC(=O)C(C#N)=C(c1ccccc1)c1ccccc1`, the outcome in assay [1] is “inactive”; in assay [3] it was “inactive”; in [4] it was “inactive”; in assay [5] it was “inactive”; with CD38, CD38 (gene 952), “inactive”; in the assay with CD40, CD40 (gene 958), “inactive”. Further, the outcome with CD69, CD69 (gene 969) is “inactive”; in assay [6], “inactive”; in assay [7], “inactive”; in assay [8] it was “inactive”; in assay [9], “inactive”; in assay [10] it was “inactive”. For the same molecule, the outcome in assay [11] was inactive. The concentration at half-maximal activity (AC50) is 6.95 µM (active) and 2.79 µM (active) in assay [2]; 20 µM (active) in assay [6]; 29.8 µM (active) in assay [7]; 1.24 µM (active) in assay [9]; 14.1 µM (active) in assay [10].
Regarding `CN(c1nccc(=O)[nH]1)C1CCN(c2nc3ccccc3n2Cc2ccc(F)cc2)CC1`, the outcome was “inactive” in assay [1]; “inactive” in assay [2]; “inactive” in assay [3]; “inactive” in [4]; “inactive” in assay [5]; “inactive” with CD38, CD38 (gene 952). For the same molecule, the outcome with CD40, CD40 (gene 958) is “inactive”; in the assay with CD69, CD69 (gene 969), “inactive”; in assay [6], “inactive”; in assay [7], “inactive”; in assay [8], “inactive”; in assay [9] it was “inactive”. Also, the outcome in assay [12], in [10] and in assay [11] was inactive.
For the molecule `C[C@@H]1CCN(C(=O)[C@H](CCCN=C(N)N)NS(=O)(=O)c2cccc3c2NC[C@H](C)C3)[C@@H](C(=O)O)C1`, the outcome was “inactive” in assay [1]; “inactive” in assay [2]; “inactive” in assay [3]; “inactive” in assay [4]; “inactive” in assay [5]; “inactive” with CD38, CD38 (gene 952). Further, the outcome was “inactive” with CD40, CD40 (gene 958); “inactive” with CD69, CD69 (gene 969); “inactive” in assay [6]; “inactive” in assay [7]; “inactive” in assay [8]; “inactive” in assay [9]. Besides, the outcome in [10] and in assay [11] was inactive.
Regarding `CC(C)(C)CC(C)(C)c1ccc(OCCOCC[N+](C)(C)Cc2ccccc2)cc1`, the AC50 in assay [1] is 7.38 µM (active); in assay [3], 9.04 µM (active); in assay [4] it was 8.89 µM (active); in assay [5], 9.18 µM (active); in the assay with CD38, CD38 (gene 952), 5 µM (active); with CD40, CD40 (gene 958) it was 5 µM (active). The AC50 in the assay with CD69, CD69 (gene 969) was 3.28 µM (active); in assay [6], 5 µM (active); in assay [7], 3.59 µM (active); in [8], 6.44 µM (active); in [9], 3.23 µM (active); in assay [10], 0.773 µM (active). Besides, the AC50 in assay [11] was 8.46 µM (active). Besides, in [2], the outcome was inactive.
In the case of `c1ccc2cc(Nc3ccc(Nc4ccc5ccccc5c4)cc3)ccc2c1`, the outcome in assay [1], in [2], in assay [13], in assay [3], in assay [4] and in assay [5] was inactive. Besides, the outcome in the assay with CD38, CD38 (gene 952) is “inactive”; with CD40, CD40 (gene 958), “inactive”; in the assay with CD69, CD69 (gene 969), “inactive”; in assay [6], “inactive”; in [7], “inactive”; in [8] it was “inactive”. The result in assay [9], in [10] and in [11] was inactive.
With `CC=Cc1ccc(OCC)c(O)c1`, the outcome is “inactive” in assay [1]; “inactive” in assay [13]; “inactive” in assay [3]; “inactive” in assay [4]; “inactive” in [5]; “inactive” with CD38, CD38 (gene 952). The outcome with CD40, CD40 (gene 958) is “inactive”; with CD69, CD69 (gene 969), “inactive”; in assay [6], “inactive”; in [7] it was “inactive”; in [8] it was “inactive”; in assay [9], “inactive”. In addition, the outcome in assay [12], in assay [10] and in assay [11] was inactive. In addition, in assay [2], the half-maximal activity concentration (AC50) is 440 nM (active).
